{"source": "PubChem BioAssay AID588358", "about": "(NMMLSC, 2011)", "note": "Out of some 310,000 compounds screened, about 1,500 (0.48%) were called active. Many of the other results were omitted from the sample, so actives are more common in it than they were. Unmarked numbers belong to inactive results.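 The calls were made as follows: active = binding more than 3 SD below its plate's average and above zero; inconclusive = below that plate limit but binding exactly zero; inactive = the rest.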"}
{"target": "Desmoglein-3 (Homo sapiens) (UniProt P32926)", "sequence (P32926 whole entry, looked up, the tested form may be a part)": "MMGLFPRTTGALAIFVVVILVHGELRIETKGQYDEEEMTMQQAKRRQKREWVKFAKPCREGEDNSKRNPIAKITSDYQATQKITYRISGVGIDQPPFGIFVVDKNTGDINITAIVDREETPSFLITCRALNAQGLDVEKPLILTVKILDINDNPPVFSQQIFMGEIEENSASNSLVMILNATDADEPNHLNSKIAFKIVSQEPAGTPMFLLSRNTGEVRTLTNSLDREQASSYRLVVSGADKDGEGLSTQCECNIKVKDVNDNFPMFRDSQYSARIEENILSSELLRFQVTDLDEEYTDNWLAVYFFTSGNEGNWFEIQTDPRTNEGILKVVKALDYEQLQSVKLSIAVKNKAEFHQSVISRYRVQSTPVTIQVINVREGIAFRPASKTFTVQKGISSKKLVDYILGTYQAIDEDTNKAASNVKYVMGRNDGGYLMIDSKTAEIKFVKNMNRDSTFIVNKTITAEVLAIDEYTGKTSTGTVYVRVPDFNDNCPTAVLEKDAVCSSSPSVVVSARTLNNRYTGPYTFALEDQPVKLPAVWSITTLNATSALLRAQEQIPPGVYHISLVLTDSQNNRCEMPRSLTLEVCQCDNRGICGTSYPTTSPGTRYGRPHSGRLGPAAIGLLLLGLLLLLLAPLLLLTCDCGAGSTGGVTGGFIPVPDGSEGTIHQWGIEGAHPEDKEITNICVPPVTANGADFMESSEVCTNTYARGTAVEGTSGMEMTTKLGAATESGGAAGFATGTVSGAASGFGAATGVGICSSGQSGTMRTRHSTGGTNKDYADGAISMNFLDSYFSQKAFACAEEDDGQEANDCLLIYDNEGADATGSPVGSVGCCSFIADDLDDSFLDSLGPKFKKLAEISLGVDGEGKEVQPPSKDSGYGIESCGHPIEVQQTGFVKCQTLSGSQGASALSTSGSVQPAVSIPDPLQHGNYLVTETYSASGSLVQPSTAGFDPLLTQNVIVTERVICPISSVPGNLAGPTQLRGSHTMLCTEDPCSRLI", "test": "blockers of anti-DSG3 scFv binding – biochemical, bead-based, flow cytometry, scFv-GFP, primary screen (AID 588358);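 also: hits lower antibody fragment binding to DSG3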", "details": "DSG3-coupled beads, at 10 µM, stronger effect = lower value"}
{"smiles": "O=C(NN=Cc1ccc([N+](=O)[O-])cc1)C1CC1", "binding (percent of control)": "122%"}
{"smiles": "COc1cc(C)c(CN2CCN(C(=O)CCC(=O)c3ccc(C)s3)CC2)cc1OC", "binding (percent of control)": "98.2%"}
{"smiles": "N#CCCN(C(=S)Nc1ccc(Cl)c(Cl)c1)C1CCCCC1", "binding (percent of control)": "105%"}
{"smiles": "CCOC(=O)c1c(NC(=S)SC)sc(C(=O)N2CCc3ccccc3C2)c1C", "binding (percent of control)": "100%"}
{"smiles": "O=C1Nc2ccc(Br)cc2/C1=N/N=C/C1=C(N2CCOCC2)C(=C\\c2ccccc2)/CC1", "binding (percent of control)": "38.1% (active)"}
{"smiles": "Cc1cc2cc3n(c2nn1)N=C(Cl)CC3", "binding (percent of control)": "104%"}
{"smiles": "C(=N\\N1CCN(c2ccccn2)CC1)/C1=C(N2CCOCC2)C(=C/c2ccccc2)/CC1", "binding (percent of control)": "109%"}
{"smiles": "COc1cc(/C=C2/C(=O)NN(c3cccc(Cl)c3)C2=O)cc(Br)c1O", "binding (percent of control)": "233%"}
{"smiles": "Cc1ccc(S(=O)(=O)c2nc(NCCCn3ccnc3)sc2Cl)cc1", "binding (percent of control)": "98.5%"}
{"smiles": "CCN1CCN(CCNC(=O)c2ccc3c(c2)NC(=O)/C(=C\\c2cccc(Cl)c2)S3)CC1", "binding (percent of control)": "106%"}
{"smiles": "Cc1cccc(NC(=O)Nc2ccc3c(c2)OCO3)n1", "binding (percent of control)": "134%"}
{"smiles": "COc1ncnc2c1ncn2CCCNCCN1CCOCC1", "binding (percent of control)": "98%"}
{"smiles": "Cc1ccc(-c2ccc(/C=N/NC(=O)CN3CCOCC3)o2)cc1[N+](=O)[O-]", "binding (percent of control)": "101%"}
{"smiles": "COc1ccc(C(=O)CCC(=O)Nc2ccc(Cl)cc2)cc1", "binding (percent of control)": "102%"}
{"smiles": "O=C(OCc1ccccc1)N1CCC2CC1c1cc(N3CCN(S(=O)(=O)c4cc(Cl)cc(Cl)c4)CC3)ccc12", "note": "(stereo not drawn)", "binding (percent of control)": "100%"}
{"smiles": "O=C(NCC(=O)N1CCCC(C(F)(F)F)C1)c1ccccc1F", "note": "(stereo not drawn)", "binding (percent of control)": "98.7%"}
{"smiles": "Cn1c(=O)[nH]c(=O)c2c1[nH]c(=S)n2Cc1ccccc1", "binding (percent of control)": "99.1%"}
{"smiles": "COc1ccc(-c2cc(C(=O)NCCCn3ccnc3)no2)cc1", "binding (percent of control)": "104%"}
{"smiles": "COc1ccc(S(=O)(=O)N(C)C)cc1NC(=O)COC(=O)c1n[nH]c2ccccc12", "binding (percent of control)": "98.8%"}
{"smiles": "CC(C)CCC(=O)Nc1cc(S(=O)(=O)N2CCOCC2)ccc1N1CCCC1", "binding (percent of control)": "104%"}
{"smiles": "c1ccc(-c2cc(-c3ccccc3)[nH]n2)cc1", "binding (percent of control)": "95%"}
{"smiles": "COCCn1c(SCC(=O)Nc2ccc(F)cc2F)nc2c(c1=O)SCC2", "binding (percent of control)": "103%"}
{"smiles": "COc1cc2c(=O)n(C)c3ccccc3c2cc1OC", "binding (percent of control)": "103%"}
{"smiles": "CCN1C(=O)[C@H]2[C@@H](c3ccc(C(F)(F)F)cc3)N[C@]3(CCCN(Cc4ccc(Br)cc4)C3=O)[C@H]2C1=O", "binding (percent of control)": "111%"}
{"smiles": "CCOc1ccc(CCNC(=O)COC(=O)c2ccc(C)c(S(=O)(=O)N3CCOCC3)c2)cc1OCC", "binding (percent of control)": "97.5%"}
{"smiles": "COc1ccc(CCC(=O)N2CCN(S(=O)(=O)c3ccc(OC)cc3)CC2)cc1", "binding (percent of control)": "96.6%"}
{"smiles": "COc1ccc(-c2nc(CS(=O)CC(=O)NCc3ccccn3)c(C)o2)cc1", "note": "(stereo not drawn)", "binding (percent of control)": "17.1% (active)"}
{"smiles": "CCOc1ccc(NC(=O)c2nc(SCC)ncc2Cl)cc1", "binding (percent of control)": "62.8% (active)"}
{"smiles": "Cn1ncc([N+](=O)[O-])c1C(=O)Nc1cc(Cl)ccc1Cl", "binding (percent of control)": "102%"}
{"smiles": "COc1ccc(C=C2CCC3C(CCCC34OCCO4)C2=O)cc1", "note": "(stereo not drawn)", "binding (percent of control)": "104%"}
{"smiles": "Cc1ccc(C(=O)OCC(=O)NC2CCCCCCC2)cc1C", "binding (percent of control)": "97%"}
{"smiles": "Cc1cc(C)n(-c2ccc(Cl)c(C(=O)O)n2)n1", "binding (percent of control)": "56.1% (active)"}
{"smiles": "N#CCCN(C(=O)Nc1ccc(Cl)c(Cl)c1)C1CCCCC1", "binding (percent of control)": "105%"}
{"smiles": "Cc1ccc(NC(=O)Cn2sc3ccccc3c2=O)cc1", "binding (percent of control)": "58.5% (active)"}
{"smiles": "COc1ccc(CN(Cc2ccc(OC)cc2)C(=O)c2cccs2)cc1", "binding (percent of control)": "100%"}
{"smiles": "Cc1cc(Cl)ccc1C(=O)C1CCCN(C(=O)c2ccc3c(c2)OCO3)C1", "note": "(stereo not drawn)", "binding (percent of control)": "103%"}
{"smiles": "COc1ccc(-c2noc(CNC(=O)C(C)Oc3ccccc3)n2)cc1", "note": "(stereo not drawn)", "binding (percent of control)": "109%"}
{"smiles": "CC(C)N=C1CCCC1C(=S)SSC(=S)C1CCCC1=NC(C)C", "note": "(stereo not drawn)", "binding (percent of control)": "102%"}
{"smiles": "C[C@H](CO)N1C[C@H](C)[C@H](CN(C)C(=O)c2ccncc2)OCc2ccccc2-c2c(n(C)c3ccccc23)C1=O", "binding (percent of control)": "103%"}
{"smiles": "COc1ccc(N2C(=O)CC(SC(C)C)C2=O)cc1", "note": "(stereo not drawn)", "binding (percent of control)": "68% (active)"}
{"smiles": "COc1ccc([C@H]2C[C@@H](n3cc(COC(=O)c4ccccc4)nn3)[C@H](O)CN2C(=O)c2cccs2)cc1", "binding (percent of control)": "106%"}
{"smiles": "COc1ccc(N2CCN(c3ccc([N+](=O)[O-])cc3Cl)CC2)cc1", "binding (percent of control)": "-9.48% (active)"}
{"smiles": "CC(=O)Nc1cccc(Nc2nc(-c3cccs3)nc3ccccc23)c1", "binding (percent of control)": "64.6% (active)"}
{"smiles": "CC(C)[C@H](NC(=O)c1ccccc1F)C(=O)Nc1cccc(S(=O)(=O)N2CCOCC2)c1", "binding (percent of control)": "107%"}
{"smiles": "Cc1cccc(C(=O)Nc2nnc(S(=O)(=O)N3CCCCCC3)s2)c1", "binding (percent of control)": "29.9% (active)"}
{"smiles": "CCOc1ccccc1Nc1ccc2nonc2c1[N+](=O)[O-]", "binding (percent of control)": "96.1%"}
{"smiles": "O=c1ccc(-c2ccc(S(=O)(=O)Nc3ccccc3)o2)n[nH]1", "binding (percent of control)": "110%"}
{"smiles": "O=C(C1=C(O)C(=O)N(Cc2ccccc2)C1c1ccco1)c1ccco1", "note": "(stereo not drawn)", "binding (percent of control)": "108%"}
{"smiles": "CC(=O)c1c(C)n(-c2ccc(C)cc2)c2ccc(O)cc12", "binding (percent of control)": "61.8% (active)"}
{"smiles": "CCN(CC)C(=O)C1=C(C)N(Cc2ccc(OC)cc2)C(=O)C(CC(=O)NCCCCc2ccccc2)C1", "note": "(stereo not drawn)", "binding (percent of control)": "109%"}
{"smiles": "Cc1ccc(-c2nn(-c3ccccc3)cc2/C=C2\\SC(=S)N(CCCCCC(=O)O)C2=O)o1", "binding (percent of control)": "93.2%"}
{"smiles": "Cc1cnc(C(=O)OCC(=O)NCCCc2ccccc2)cn1", "binding (percent of control)": "104%"}
{"smiles": "CCc1noc(C)c1C(=O)OCC(=O)c1ccc(NC(=O)CC(C)C)cc1", "binding (percent of control)": "106%"}
{"smiles": "COc1cc(C=NC2CCCCC2)ccc1O", "binding (percent of control)": "106%"}
{"smiles": "COCC1CCCCN1C(=O)c1cc(COc2ccc(C)c(C)c2)on1", "note": "(stereo not drawn)", "binding (percent of control)": "101%"}
{"smiles": "CN(C)C(CNC(=O)c1cccc(S(=O)(=O)N2CCc3ccccc3C2)c1)c1ccccc1", "note": "(stereo not drawn)", "binding (percent of control)": "97.5%"}
{"smiles": "O=S(=O)(c1ccc(-c2ccccc2)cc1)N1CCCC1", "binding (percent of control)": "95.9%"}
{"smiles": "COC(=O)c1ccccc1N=NNc1ccc([N+](=O)[O-])cc1", "binding (percent of control)": "104%"}
{"smiles": "Cc1ccc(O/C=C2\\OC(=O)c3ccccc32)cc1", "binding (percent of control)": "80.4% (active)"}
{"smiles": "CCc1ccccc1NC(=O)CN1CCN(C(=O)c2cc(C3CC3)nn2-c2ccccc2)CC1", "binding (percent of control)": "106%"}
{"smiles": "CCOC(=O)c1c(NC(=O)COC(=O)c2ccc(S(=O)(=O)C(F)F)cc2)sc(C(=O)N(C)C)c1C", "binding (percent of control)": "100%"}
{"smiles": "COc1cc(/C=C/C(=O)N2CCc3ccccc3C2)cc(OC)c1OC", "binding (percent of control)": "68.1% (active)"}
{"smiles": "C[C@@H]1CN([C@@H](C)CO)C(=O)c2c(c3ccccc3n2C)-c2ccccc2CO[C@H]1CN(C)C(=O)C1CC1", "binding (percent of control)": "101%"}
{"smiles": "CN(C)c1cc[n+](Cc2ccccc2)cc1", "binding (percent of control)": "99.9%"}
{"smiles": "O=C(O)C#Cc1cccc2ccccc12", "binding (percent of control)": "97.7%"}
{"smiles": "CCCc1ccc(S(=O)(=O)N2CCN(C(=O)c3cc(C)on3)CC2)cc1", "binding (percent of control)": "96.3%"}
{"smiles": "CCOC(=O)CNc1nc(Cl)nc(Nc2ccccc2)n1", "binding (percent of control)": "90.6%"}
{"smiles": "Nc1nc(SCC(=O)N2CCN(S(=O)(=O)c3ccc(Cl)cc3)CC2)n[nH]1", "binding (percent of control)": "104%"}
{"smiles": "CCN(C(=O)Nc1cccc2ccccc12)c1ccccc1", "binding (percent of control)": "103%"}
{"smiles": "CCOC(=O)c1cccc(NS(=O)(=O)c2c(C(=O)N3CCCCCC3)c(C)n(C)c2C)c1", "binding (percent of control)": "99.4%"}
{"smiles": "COc1ccc(N2C(=O)CC(N3CCC(C(N)=O)CC3)C2=O)cc1", "note": "(stereo not drawn)", "binding (percent of control)": "97.6%"}
{"smiles": "Cc1ccc(-c2nc(C#N)c(NCCCn3ccnc3)o2)cc1", "binding (percent of control)": "66.2% (active)"}
{"smiles": "O=[N+]([O-])c1ccc(N2CCN(c3ccc(O)cc3)CC2)c(Cl)c1", "binding (percent of control)": "101%"}
{"smiles": "O=C(N/N=C/c1cccnc1)c1cc2ccccc2cc1O", "binding (percent of control)": "97.3% (active)"}
{"smiles": "Cc1[nH]c2ccccc2c1C(=O)C(=O)NCc1nnnn1-c1cccc(F)c1", "binding (percent of control)": "110%"}
{"smiles": "COc1ccc(N2C(=O)CC(Sc3n[nH]c(-c4ccc(C)cc4)n3)C2=O)cc1", "note": "(stereo not drawn)", "binding (percent of control)": "85.3%"}
{"smiles": "CCC(O)C1CCN(Cc2cn(-c3ccc(OC)cc3)nc2-c2cccc(F)c2)CC1", "note": "(stereo not drawn)", "binding (percent of control)": "110%"}
{"smiles": "O=[N+]([O-])c1ccc(C(S(=O)(=O)Cc2ccccc2)S(=O)(=O)Cc2ccccc2)cc1", "binding (percent of control)": "100%"}
{"smiles": "O=C(Nc1cccc(-n2cnnn2)c1)c1cccnc1", "binding (percent of control)": "104%"}
{"smiles": "COc1ccc(NC(=O)COC(=O)C2COc3ccccc3O2)cc1", "note": "(stereo not drawn)", "binding (percent of control)": "100%"}
{"smiles": "O=C(O)c1cc2ccccc2c(=O)s1", "binding (percent of control)": "53.2% (active)"}
{"smiles": "O=C(CSc1ccc(-c2ccc(-n3cccn3)cc2)nn1)Nc1ccc([N+](=O)[O-])cc1", "binding (percent of control)": "89.5% (active)"}
{"smiles": "COc1ccc(CCNC(=O)c2cnc(Cl)c(Cl)c2)cc1", "binding (percent of control)": "97.2%"}
{"smiles": "O=c1[nH]c(-c2cccs2)nc2ccccc12", "binding (percent of control)": "98.9%"}
{"smiles": "CN(C)S(=O)(=O)c1cccc(-c2nn(-c3ccccc3)cc2/C=C2\\SC(=S)N(CC(=O)O)C2=O)c1", "binding (percent of control)": "34.1% (active)"}
{"smiles": "Cc1ccc(NC(=O)c2sc3nc(N)c(C#N)cc3c2N)cc1", "binding (percent of control)": "99.5%"}
{"smiles": "C#CCOc1ccc(/C=C2/C(=O)ON=C2C)cc1OCC", "binding (percent of control)": "111%"}
{"smiles": "CCC(Oc1ccccc1)C(=O)OCC(=O)Nc1c(C)nn(-c2ccccc2)c1C", "note": "(stereo not drawn)", "binding (percent of control)": "106%"}
